About 79,000 compounds went through this panel and 15% of them were active in at least one assay; those are over-represented in the sample as a whole. Cut-off read from the data, not from the text of the source: active = growth inhibition above about 70%; inactive = the rest.
Legend:
[1] = NCI Yeast Anticancer Drug Screen. Data for the rad50 strain (AID 155);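 note: 0% = growth of vehicle-only cultures of the same strain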; conditions: S. cerevisiae rad50 strain growth inhibition; at 50.0 µM; active compounds read high
Method in brief: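 Inhibition values express reduced yeast growth in compound-treated cultures relative to vehicle-treated controls.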

[2] = NCI Yeast Anticancer Drug Screen. Data for the mec2-1 strain (AID 157); conditions: S. cerevisiae mec2-1 strain, at 50.0 µM, active compounds read high
Method in brief: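 Test agents were screened against the mec2-1 yeast strain, with defined DNA repair or cell cycle alteration. Growth was scored as inhibition against vehicle-only controls.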

[3] = NCI Yeast Anticancer Drug Screen. Data for the sgs1 mgt1 strain (AID 161);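 note: 0% = growth of cultures given vehicle only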; conditions: S. cerevisiae sgs1 mgt1 strain, at 50.0 µM, active compounds read high
Method in brief: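 Mutant yeast exposed to compound; growth scored against vehicle-only wells.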

[4] = NCI Yeast Anticancer Drug Screen. Data for the cln2 rad14 strain (AID 165);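 note: 0% = growth equal to vehicle treated cultures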; conditions: S. cerevisiae cln2 rad14 strain, at 50.0 µM, active compounds read high
Method in brief: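 Growth of compound-exposed yeast (cln2 rad14 genotype) measured and expressed as inhibition relative to vehicle.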

[5] = NCI Yeast Anticancer Drug Screen. Data for the bub3 strain (AID 167); conditions: S. cerevisiae bub3 mutant strain, at 50.0 µM, active compounds read high
Method in brief: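 Steps: expose the mutant yeast strain to compound; grow alongside vehicle-treated cultures; measure growth; express inhibition against the vehicle cultures.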

[6] = NCI Yeast Anticancer Drug Screen. Data for the mlh1 rad18 strain (AID 175); conditions: S. cerevisiae mlh1 rad18 strain growth inhibition; at 50.0 µM; active compounds read high
Method in brief: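 In this whole-cell yeast screen, a strain with altered DNA damage repair is challenged with compound, and its growth is measured against matched vehicle-treated controls.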

Measured: growth inhibition

Cc1cccc(Cl)c1N=Nc1c(N)nc(N)[nH]c1=O
inactive: [1] 15.8% | [2] -20.8% | [3] -5.1% | [4] -4.8% | [5] -0.35% | [6] -0.5%

CCCCSc1nc2c(=O)[nH][nH]c(=O)c2n1Cc1ccccc1
inactive: [1] 11.9% | [2] 3.45% | [3] 23.2% | [4] 14.7% | [5] -0.8% | [6] 1.5%

N#CC1=CCc2ccccc2N1C(=O)Oc1ccccc1
inactive: [1] 58.5% | [2] 12.7% | [3] 50% | [4] 19.4% | [5] 64.6% | [6] 47.2%

Cc1cc2ccccc2c[n+]1CC(=O)c1ccc([N+](=O)[O-])cc1
inactive: [1] -4.1% | [2] 32.1% | [3] 62% | [4] -1.85% | [5] 7.35% | [6] 51.7%

CC1(C)OC(=O)CC1CCN (stereo not given)
inactive: [1] -0.75% | [2] -13.5% | [3] -7.05% | [4] -30.9% | [5] 14.9% | [6] 13.2%

O=C(Nc1ccccc1)O/N=C(/c1ccccc1)c1cccnc1
inactive: [1] 15.2% | [2] -5.1% | [3] 13.2% | [4] -3.3% | [5] 15.2% | [6] 6.3%

CCOC(=O)Nc1ccc(C2SCCN2C(=O)NC)cc1 (stereo not given)
inactive: [1] 8.35% | [2] -22.1% | [3] 18.4% | [4] 17.4% | [5] 5.85% | [6] 32.2%

O=C(C[n+]1ccncc1)c1ccccc1
inactive: [1] -20.8% | [2] -18.7% | [3] -6.35% | [4] -6.25% | [5] -10.2% | [6] 2.65%

CC(C)c1ccc(C(=O)OCCCc2ccccc2)cc1
inactive: [1] 8.7% | [2] -5.65% | [3] 18.2% | [4] -10.7% | [5] 4% | [6] 0.8%

O=C(NC1(C(=O)Oc2ccc([N+](=O)[O-])cc2)CCCC1)OCc1ccccc1
inactive: [1] 7.25% | [2] 20.2% | [3] 26.1% | [4] 8.85% | [5] -1.7% | [6] 28.9%

CSc1nc(NC2OCC(OC(C)=O)C(OC(C)=O)C2OC(C)=O)c(N=CC=Nc2c(NC3OCC(OC(C)=O)C(OC(C)=O)C3OC(C)=O)nc(SC)[nH]c2=O)c(=O)[nH]1 (stereo not given)
inactive: [1] 11.8% | [2] -7.9% | [3] -0.35% | [4] 7.15% | [5] -1.65% | [6] 8.25%

BrCCCOc1ccccc1Br
inactive: [1] 14.6% | [2] -11.2% | [3] 1.6% | [4] -32.1% | [5] 4.2% | [6] 14.2%

Cn1c(=O)n2n(c1=O)C1C=CC2C2C=C(c3ccccc3)C21 (stereo not given)
inactive: [1] -18.4% | [2] -1.35% | [3] -0.8% | [4] 1.75% | [5] 36.5% | [6] 0.3%

CC(=O)c1ccc(N=Nc2ccc3nonc3c2N)cc1
inactive: [1] -22.5% | [2] -4.35% | [3] -20.6% | [4] -10.2% | [5] 5.25% | [6] -9.45%

CC(CO)CCC(=O)C(C)C1CC2(C)CCC3C(CCC4CC(O)CCC43C)C2C12SCCS2 (stereo not given)
inactive: [1] 0.6% | [2] 19.5% | [3] -7.8% | [4] 17.1% | [5] 36.6% | [6] -0.25%

O=C1CCCCC1N1CCCCC1 (stereo not given)
inactive: [1] -4.95% | [2] -14.7% | [3] 10.8% | [4] 2.65% | [5] -1.3% | [6] 0%

C(=Nc1ccc2c(c1)Cc1ccccc1-2)c1ccccn1
inactive: [1] 61.8% | [2] -35.5% | [3] 24.3% | [4] 16.9% | [5] -22.8% | [6] 49.4%

CN(C)CCN1CC2C3CCCCC3=C3CCCCC3C2C1 (stereo not given)
inactive: [1] -0.45% | [2] 10.1% | [3] 31.9% | [4] -24.4% | [5] 23.8% | [6] 37.9%

CCN(C)C(=O)NC(C)=O
inactive: [1] 2.65% | [2] 11.1% | [3] -17.9% | [4] -14% | [5] 2.5% | [6] 15%

O=C(Nc1ccc2ccccc2c1)C1CC1
inactive: [1] 0.2% | [2] -13.3% | [3] -9.15% | [4] -68.8% | [5] -33.1% | [6] -6.65%
